# In all, about 39,000 compounds went through this assay and about 1,500 (3.8%) were called active. This excerpt belongs to a sample that is enriched for actives.
# System: HSkMC (human skeletal muscle cells)
# Experiment: cytotoxicity call (relative viability < 0.9)
# Settings: 10 µM
row,Compound,cytotoxicity call
1,COCC(=O)N1[C@@H]2c3ccc(C4=CCCC4)c(=O)n3C[C@H]1[C@H](CO)[C@H]2C(=O)OC,inactive
2,OCC(Br)(Br)Br,inactive
3,C=CCC1(C(C)CCC)C(=O)N=C([S-])NC1=O.[Na+] (configuration not stated),inactive
4,O=C(CCCN1CCC2(CC1)C(=O)N(Cc1cccc(F)c1)CN2c1ccccc1)c1ccc(F)cc1,inactive
5,COc1ccc(CCN)cc1O,inactive
6,CO[C@@H]1C=C[C@@H]2[C@H]1N2CCCO (some centres not stated),inactive
7,O=C1N[C@@H]2C(=C[C@H](O)[C@@H](O)[C@H]2O)c2cc3c(c(O)c21)OCO3,active
8,O=c1[nH]c2ccccc2n1C1CCN(Cc2ccc(-c3nc4cc5[nH]cnc5cc4nc3-c3ccccc3)cc2)CC1,active
9,N=C(N)N/N=C/c1ccc2c(c1)OCO2,inactive
10,C=C1CC2C(CCC3(C)C(=O)CCC23)C2(C)C=CC(=O)C=C12 (configuration not stated),inactive
11,C[C@@H]1CN([C@H](C)CO)C(=O)CCCn2nncc2CO[C@@H]1CN(C)C(=O)Oc1cccc2ccccc12,inactive
12,CNc1ccc2oc(C[C@H]3O[C@@]4(CC[C@H]3C)O[C@H]([C@H](C)C(=O)c3ccc[nH]3)[C@H](C)C[C@H]4C)nc2c1C(=O)O,active
13,COc1ccc(OC(=O)N(C)C[C@@H]2OCc3ccccc3-c3c(n(C)c4ccccc34)C(=O)N([C@H](C)CO)C[C@@H]2C)cc1,inactive
14,Br.CC(Cc1ccc(O)cc1)NCC(O)c1cc(O)cc(O)c1 (configuration not stated),inactive
15,CCC1CN2CCc3cc(OC)c(OC)cc3C2CC1CC1NCCc2cc(OC)c(OC)cc21.Cl.Cl (configuration not stated),inactive
16,C[C@]12C(=O)OC(=O)[C@]1(C)[C@H]1CC[C@H]2O1,active
17,CC(C)=CCCC1(C)C=Cc2c(O)c3c(c(CC=C(C)C)c2O1)OC12C(=CC4CC1C(C)(C)OC2(CC=C(C)C(=O)O)C4=O)C3=O (configuration not stated),active
18,CC12CCC(O)CC1CCC1C2CC(O)C2(C)C(C3=CC(=O)OC3)CCC12O (configuration not stated),active
19,CC1OC(OC2C=C3CCC4C(CCC5(C)C(c6ccc(=O)oc6)CCC45O)C3(C)CC2)C(O)C(O)C1O (configuration not stated),active
20,CN1C(=O)[C@@]23C[C@]4([C@@]56C[C@]78SS[C@](CO)(C(=O)N7[C@@H]5Nc5ccccc56)N(C)C8=O)c5ccccc5N[C@H]4N2C(=O)[C@@]1(CO)SS3,active
21,CN1C[C@H](C(=O)N[C@]2(C)O[C@@]3(O)[C@@H]4CCCN4C(=O)[C@H](Cc4ccccc4)N3C2=O)C=C2c3cccc4[nH]cc(c34)C[C@H]21,inactive

row,Compound,cytotoxicity call
1,CNC(=O)Oc1ccc2c(c1)C1(C)CCN(C)C1N2C (configuration not stated),inactive
2,Nc1ccccc1-c1ccccc1,inactive
3,C(=N/C12CN3CN(CN(C3)C1)C2)/c1cccnc1,inactive
4,COC(=O)[C@]1(Cc2ccccc2N=[N+]=[N-])N=C(c2ccc(OCCCO)cc2)O[C@@H]1c1ccccc1CN=[N+]=[N-],inactive
5,O=c1cccc2n1CC1CNCC2C1 (configuration not stated),inactive
6,NSC(=S)N1CCCC1,inactive
7,CC[C@@H](C)[C@H]1NC(=O)C(C(C)=O)=C1O,inactive
8,CCCCCCCCCCCCCC(=O)O[C@@H]1[C@@H](C)[C@@]2(O)[C@@H](C=C(CO)C[C@]3(O)C(=O)C(C)=C[C@@H]23)[C@@H]2C(C)(C)[C@]12OC(C)=O,active
9,Cn1cc(N2C[C@@H]3CN(CCO)C[C@@H]3C2=O)cn1,inactive
10,CN[C@H]1C[C@@H](N)[C@H](O)[C@@H](O[C@@H]2O[C@H](CO)[C@H](O)[C@@H]3O[C@@]4(O[C@H]23)O[C@H]([C@@H](N)CO)[C@H](O)[C@H](O)[C@H]4O)[C@@H]1O,active
11,CO[C@H]1[C@@H](O)[C@@H](C)O[C@H](O[C@H]2CC[C@@]3(C)[C@H]4CC[C@@]5(C)[C@@H](C6=CC(=O)OC6)CC[C@]5(O)[C@@H]4CC[C@]3(O)C2)[C@@H]1O,inactive
12,O=c1[nH]c(=O)n(Cl)c(=O)n1Cl,inactive
13,Cc1ccc2c(CCN)c(C)n(C)c2c1,inactive
14,CC(=O)O[C@H]1C[C@@H](OC(C)=O)C(C)(C)[C@@H]2C[C@@H](OC(C)=O)[C@]3(C)[C@H](CC[C@@]4(C)[C@H](c5ccoc5)C[C@H]5O[C@@]534)[C@@]12C,inactive
15,CC(C)(CN)CNc1ccc([N+](=O)[O-])c2cccnc12,inactive
16,Cc1cc(OC(=O)N(C)C)cc(=O)n1C,inactive
17,O=c1[nH]c2ccccc2n1CCCN1CCC(n2c(=O)[nH]c3cc(Cl)ccc32)CC1,inactive
18,O=C1C[C@@H](c2ccncc2)C2(CCNCC2)N1,inactive
19,Cl.Cn1c(CCCC(=O)O)nc2cc(N(CCCl)CCCl)ccc21,inactive
20,CC(C)C[C@@H](NC(=O)[C@H](Cc1ccccc1)NC(=O)CNC(=O)[C@@H](C)NC(=O)[C@@H](N)Cc1ccc(O)cc1)C(=O)O,inactive
21,c1cn(C[C@H]2CC[C@H]3NCCO[C@@H]23)cn1,inactive

# — the antibiotic and cytotoxicity screens of Wong et al. (2023)
